A selection: hits, their analogues and other compounds. The true share with any hit is near 0.86%.
CDC25B CDK2 inh: human CDC25B-CDK2/CyclinA binding inhibition; HTRF CDC25B-CDK2/CyclinA binding, anti-His/anti-Flag; hits give high values; z-score (concentration not given with the values); 0.72% of 94,000 active; AID 1259370; in the data active = z-score above about 3.2
HIV TAR-Tat: HIV-1 TAR-Tat binding disruption | 0.6% of 100,000 active | z-score (no concentration beside the values) | HIV-1 TAR RNA, Tat peptide displacement FRET; hits give high values; active = z-score of 3 or more in at least 2 runs
Large screens that a line does not name were inactive.

CC(C)c1ccc(NC(=O)CSc2nnc(Cn3cc(C(F)(F)F)ccc3=O)n2C)cc1	none (no result: HIV TAR-Tat)
O=C(Nc1nc2ccc(Cl)cc2s1)c1csnn1	none
Cc1nnc2c(Nc3ccc(Cl)cc3)nc3ccccc3n12	none
Cc1ncc(COP(=O)(O)O)c(C=Nc2ccc3ccccc3c2)c1O	CDC25B CDK2 inh 14 (no result: HIV TAR-Tat)
CC(NC(=O)Cn1ncc2c3ccccc3n(Cc3ccccc3)c2c1=O)c1ccc2c(c1)OCCO2 (stereo not drawn)	none
CN1CCN(C(=O)NC2COc3ccccc3C2)CC1 (stereo not drawn)	none (no result: CDC25B CDK2 inh)
CSc1sc(C(=O)NC(=O)Nc2ccc(Cl)cc2)c2c1-c1nocc1CC2	CDC25B CDK2 inh 13 (no result: HIV TAR-Tat)
CCC(C)C1NC(=S)N(Cc2ccccc2)C1=O (stereo not drawn)	none (no result: HIV TAR-Tat)
Cc1ccc(N2C(=O)c3ccccc3C2Nc2cccnc2)nc1 (stereo not drawn)	CDC25B CDK2 inh 12
CC(=C/C(=O)O)/C(=C\c1cccnc1)C(=O)O	none (no result: HIV TAR-Tat)
Clc1ccc2nc(N3CCN(Cc4ccccc4)CC3)c3nncn3c2c1	none
COc1ccc(OC)c(NC(=O)C(C)Sc2nnc(-c3ccoc3C)o2)c1 (stereo not drawn)	CDC25B CDK2 inh 12
Cc1cccc2cc3c(nc12)N(C(=O)c1ccccc1)CC3	none
O=S(=O)(c1ccc(Cl)cc1)N(CCO)CC(O)Cn1c2ccccc2c2ccccc21 (stereo not drawn)	none
Cc1ccc2c(c1)NC(SCC(=O)NC1CCCC1)=NS2(=O)=O	none (no result: CDC25B CDK2 inh)
CC(O)c1nc2ccc(-c3ccc4nc(C(C)O)[nH]c4c3)cc2[nH]1 (stereo not drawn)	CDC25B CDK2 inh 6.8
COc1cccc(C2CC(=O)N3CN(C4CCCC4)CSC3=C2C#N)c1 (stereo not drawn)	CDC25B CDK2 inh 5.7
CC1O[C@@H](Oc2c(-c3ccc(O)c(O)c3)oc3cc(O)cc(O)c3c2=O)[C@H](O)[C@H](O)[C@H]1O (stereo partly drawn)	none (no result: CDC25B CDK2 inh)
CC1CN(C)C(C)C(/C=C(/C#N)C(N)=S)C1=O (stereo not drawn)	CDC25B CDK2 inh 7.9 (no result: HIV TAR-Tat)
CCCN1CCN(S(=O)(=O)c2ccc3[nH]c(=O)ccc3c2)CC1	none (no result: CDC25B CDK2 inh)
Cc1onc(-c2ccccc2)c1NC(=O)Nc1ccc(C2=NC(C)(C)CO2)cc1	CDC25B CDK2 inh 5.6 (no result: HIV TAR-Tat)
COc1ccc(-n2c(C)cc(CNS(=O)(=O)c3cccc4nsnc34)c2C)cc1	none (no result: CDC25B CDK2 inh)
O=C1c2ccccc2-c2onc3c(N4CCOCC4)cc(Nc4ccc(F)cc4)c1c23	CDC25B CDK2 inh 13
CCCCN(CC)CCNC(=O)c1nn(C)c2c1CS(=O)(=O)c1ccccc1-2	none
O=C(O)c1cc(-c2ccc(O)cc2)nc2ccc(Br)cc12	none (no result: HIV TAR-Tat)
COc1ccc(Nc2nc3c4ccccc4n(C(C)=O)c3s2)cn1	CDC25B CDK2 inh 14
COc1ccc(N2CCN(C(=O)C3=Cc4sc(C)c(C)c4CS3)CC2)cc1	none (no result: CDC25B CDK2 inh)
C=CCOc1ccc(C2C3=C(CC(C)(C)CC3=O)NC3=C2C(=O)CC(C)(C)C3)cc1	none
CCS(=O)(=O)N1CCCc2ccc(NS(=O)(=O)c3cc(OC)ccc3OC)cc21	none (no result: CDC25B CDK2 inh)
CCCCNC(=O)c1cc2c(=O)n3ccccc3nc2n1C	HIV TAR-Tat 5 (no result: CDC25B CDK2 inh)
CC1CCCN(c2cc(NCC(=O)O)c3c4c(onc24)-c2ccccc2C3=O)C1 (stereo not drawn)	CDC25B CDK2 inh 3
CC1CCc2c(sc(NC(=O)c3nc(-n4cnnc4)ccc3Br)c2C#N)C1 (stereo not drawn)	none (no result: CDC25B CDK2 inh)
COc1cc(-c2oc3cc(O)cc(O)c3c(=O)c2O[C@@H]2O[C@H](CO)[C@@H](O)[C@H](O)[C@H]2O)ccc1O	none (no result: CDC25B CDK2 inh)
CC(C)Cc1nc(N2CCN(C(=O)c3ccco3)CC2)c(C#N)c2c1COC(C)(C)C2	none
CC1CCCN(c2cc(NCCCC(=O)O)c3c4c(onc24)-c2ccccc2C3=O)C1 (stereo not drawn)	none
COC(=O)C(C)Sc1nnc2cc(C)c3cccc(C)c3n12 (stereo not drawn)	none
Cc1nc2nc(-c3ccccc3)cc(=O)n2[nH]1	none
Cc1onc(-c2c(Cl)cccc2Cl)c1CO	none (no result: HIV TAR-Tat)
COc1cc(NC(=O)COc2ccc(-n3cnnn3)cc2)c(OC)cc1Cl	HIV TAR-Tat 4.6
Cc1cccnc1NC(=O)C1CC(=O)OC12CCCCC2 (stereo not drawn)	CDC25B CDK2 inh 14
COc1ccc(/C=C/c2cc(O)cc(O[C@@H]3O[C@H](CO)[C@@H](O)[C@H](O)[C@H]3O)c2)cc1O	none (no result: CDC25B CDK2 inh)
O=C(O)c1ccc2nc(-c3ccco3)c(-c3ccco3)nc2c1	HIV TAR-Tat 51 (no result: CDC25B CDK2 inh)

Screening results: PubChem BioAssay, Center for Chemical Genomics, University of Michigan
